Measured values published in paper PMC4336329 (PLoS ONE, 2015).
Screen size: about 310,000 compounds; about 14,000 (4.5%) showed an effect of 50% or more. The effect is printed as a negative number. Only a selection was taken, and strong results are over-represented in it overall.

target: human ether-à-go-go-related gene (hERG) potassium channel (human, UniProt Q12809); experiment: primary screen, population patch clamp on CHO cells stably expressing hERG; higher = less effect of the substance
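Further: peak tail current of the secondary pulse compared with the same well before compound.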

Chain of human ether-à-go-go-related gene (hERG) potassium channel (Q12809 whole entry, looked up): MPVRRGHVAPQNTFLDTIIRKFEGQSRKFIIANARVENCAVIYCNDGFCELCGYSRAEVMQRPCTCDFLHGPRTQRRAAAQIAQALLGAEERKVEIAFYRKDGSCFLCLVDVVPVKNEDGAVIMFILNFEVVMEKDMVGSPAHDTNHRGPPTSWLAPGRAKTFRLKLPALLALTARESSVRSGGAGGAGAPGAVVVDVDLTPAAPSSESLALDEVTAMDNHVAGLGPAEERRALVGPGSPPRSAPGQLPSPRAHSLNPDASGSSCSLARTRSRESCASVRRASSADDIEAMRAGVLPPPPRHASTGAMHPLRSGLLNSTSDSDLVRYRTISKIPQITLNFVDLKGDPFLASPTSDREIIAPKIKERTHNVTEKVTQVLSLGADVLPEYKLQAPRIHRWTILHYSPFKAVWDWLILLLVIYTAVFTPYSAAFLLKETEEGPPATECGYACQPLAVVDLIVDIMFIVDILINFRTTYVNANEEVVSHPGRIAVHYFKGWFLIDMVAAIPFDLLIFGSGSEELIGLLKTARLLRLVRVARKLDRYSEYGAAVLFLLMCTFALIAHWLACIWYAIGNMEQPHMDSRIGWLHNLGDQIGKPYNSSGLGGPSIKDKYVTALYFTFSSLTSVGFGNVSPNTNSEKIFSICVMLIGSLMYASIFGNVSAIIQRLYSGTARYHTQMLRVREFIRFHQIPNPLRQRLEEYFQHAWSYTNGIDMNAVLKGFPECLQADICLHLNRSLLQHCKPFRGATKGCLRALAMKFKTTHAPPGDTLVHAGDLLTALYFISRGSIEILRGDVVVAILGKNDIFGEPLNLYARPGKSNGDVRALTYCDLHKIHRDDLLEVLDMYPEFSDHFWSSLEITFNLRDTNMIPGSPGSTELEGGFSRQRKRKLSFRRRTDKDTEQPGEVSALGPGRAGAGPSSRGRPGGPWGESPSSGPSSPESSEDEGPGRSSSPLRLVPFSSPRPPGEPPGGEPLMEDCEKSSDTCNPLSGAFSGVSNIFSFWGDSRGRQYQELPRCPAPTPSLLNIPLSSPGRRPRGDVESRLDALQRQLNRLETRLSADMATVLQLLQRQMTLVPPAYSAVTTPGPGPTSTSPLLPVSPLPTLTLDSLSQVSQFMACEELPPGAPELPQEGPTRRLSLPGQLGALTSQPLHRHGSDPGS

Structure (SMILES)	hERG current change (%, negative = inhibition) at 10uM
CCOC(=O)C1=C(C)Nc2nc(SCC)[nH]c(=O)c2C1c1ccncc1 (centres unmarked)	-7.65%
Cc1cc(C)c(S(=O)(=O)N2CCN(C(=O)c3ccc(-n4cncn4)c([N+](=O)[O-])c3)CC2)c(C)c1	-62.5%
O=[N+]([O-])c1cccc(-n2nncc2-c2ccccc2)c1	-1.23%
CCCCOc1ccc(C(C)(O)CCN2CCOCC2)cc1 (centres unmarked)	-2.97%
CCOC(=O)c1c(CSCc2ccccc2)oc2ccc(O)c(CN(C)C)c12.Cl	-73.4%
CC(C)(C)c1ccc(/C=C(\c2nc3ccccc3[nH]2)S(=O)(=O)c2ccccc2)cc1	0.84%
Cl.OC(COCC1COc2ccccc2O1)CN1CCCCC1 (centres unmarked)	-43.6%
O=C(Nc1ccc2c(c1)OCO2)c1cc(-c2cccc(O)c2)on1	-63.1%
CCN(Cc1ccccc1)S(=O)(=O)c1ccc(C(=O)N(CCCN(C)C)c2nc3cc(C)cc(C)c3s2)cc1.Cl	-4.15%
Cc1cc(C(=O)OCC(=O)Nc2cccc(S(N)(=O)=O)c2)c2ccccc2n1	-4.62%
CC(=O)N1CCN(C(=O)CSc2nc3c(cnn3-c3ccccc3)c(=O)[nH]2)CC1	-9.1%
CC1CCN(CCCNC(=O)CN2CCN(Cc3ccc(Cl)cc3)C2=O)CC1	-55.2%
Cc1onc(-c2c(F)cccc2Cl)c1C(=O)OCc1cnc(Cl)s1	-3.61%
COC(=O)c1cc(S(=O)(=O)NCC2CCN(Cc3cccc(F)c3)CC2)c[nH]1	-16.7%
CCCn1c(SCC(=O)Nc2sc(C)c(C)c2C#N)nnc1C(C)C	-9.76%
O=C(N/C(=C\c1ccc(Br)cc1)C(=O)N1CCOCC1)c1ccc([N+](=O)[O-])cc1	-75.5%
COc1ccccc1C(=O)NNC(=O)C1CC=CCC1 (centres unmarked)	18.7%
O=C(Cc1c[nH]c2ccccc12)Nc1nccs1	0.956%
Cc1cc(C)c2nc(C)cc(N/N=C/c3ccc(O)cc3)c2c1	-33.7%
Cc1cccc(N2CCN(Cc3nc(-c4ccc(F)cc4F)oc3C)CC2)n1	-41.3%
c1ccc2c(c1)Oc1ccccc1S2	14.7%

Structure (SMILES)	hERG current change (%, negative = inhibition) at 10uM
Cc1ccc(SCc2ccc(C(=O)N3CCCCC3)cc2)cc1	1.58%
COc1cc(/C=C(\C#N)C(=O)Nc2ccccc2F)ccc1OCCN1CCOCC1	-64.6%
O=C(CSc1nccc(=O)[nH]1)Nc1ccc2c(c1)OCCO2	51.6%
COc1cc2nc(COc3ccc(C#N)cc3)n(CC#N)c(=O)c2cc1OC	-50.7%
O=C(OCC1OC(n2ncc(=O)[nH]c2=O)C(OC(=O)c2ccccc2)C1OC(=O)c1ccccc1)c1ccccc1 (centres unmarked)	14.6%
COC(=O)CN(c1cccc(C)c1)S(=O)(=O)c1ccccc1	-14%
CN(CC(=O)Nc1ccccc1Cl)C(=O)COC(=O)CN1C(=O)NC2(CCCC2)C1=O	9.31%
COc1ccc(CN(C)CCc2ccccn2)cc1OC.O=C(O)C(=O)O	-5.06%
O=C(COC(=O)CCc1nc2ccccc2c(=O)[nH]1)Nc1ccc(OC(F)(F)F)cc1	-5.93%
CCN(CC)CCN(C(=O)c1ccc(C(=O)c2ccccc2)cc1)c1nc2ccc(OC)cc2s1.Cl	-45.9%
Cc1c(NC(=O)C(C)OC(=O)c2cc(Cl)ccc2O)c(=O)n(-c2ccccc2)n1C (centres unmarked)	15.3%
COc1ccc(S(=O)(=O)N(C)c2ccc(C(=O)NCc3ccncc3)cc2)cc1	-18.8%
COCCCNC(=O)Cn1ccc(N)nc1=O	11.4%
N#Cc1ncc(-c2ccc3c(c2)OCCOCCOCCOCCOCCO3)nc1C#N	-75.3%
CCc1ccccc1NC(=O)CN1CCN(CC(=O)Nc2ccc(-c3ccccc3)cc2)CC1	-53.3%
Cc1cccn2c(=O)c3cc(C(=O)NCCN4CCOCC4)c(=N)n(Cc4cccnc4)c3nc12	-18.4%
COCCn1nnnc1C(CC(C)C)N1CCN(c2nc3ccccc3s2)CC1 (centres unmarked)	-9.4%
O=C(OCC(=O)N1CCN(C(=O)c2ccco2)CC1)c1cc(-c2ccc(Cl)c(Cl)c2Cl)nc2ccccc12	2.88%
O=C(c1ccco1)N(Cc1cccc(F)c1)C1CCS(=O)(=O)C1 (centres unmarked)	-5.78%
CCC(C(=O)NCCc1ccccc1OC)n1nc(C)c2c(C)n(-c3ccccc3)nc2c1=O (centres unmarked)	-30%
CCOC(=O)C1=C(C)NC(=O)CC1c1ccccc1OC (centres unmarked)	7.62%

Structure (SMILES)	hERG current change (%, negative = inhibition) at 10uM
Nc1cc2c(cc1[N+](=O)[O-])OCCO2	5.64%
O=C(NC(=S)Nc1ccc(-c2ccc(CO)o2)cc1)c1cccs1	21%
O=C(Nc1cccc(OCC(=O)N2CCOCC2)c1)c1cccc([N+](=O)[O-])c1	25.9%
CCn1c(SCC(=O)N2CCc3ccccc32)nnc1-c1c[nH]c2ccccc12	11.8%
N#Cc1ccc(CN2CCN(C(=O)c3cc(C4CC4)nn3-c3ccccc3)CC2)cc1	-57.2%
COc1ccc(CN2C(=O)c3ccccc3C2=O)cc1C(=O)N(C)CC(=O)Nc1c(C)cccc1C	-16.7%
O=C(COC(=O)c1cc(-c2ccncc2)nc2ccccc12)Nc1ccc2c(c1)OCO2	2.21%
COc1ccc(CCNCc2ccccn2)cc1OC	0.278%
Cc1cnc(NC2=NCCC2)s1	5.05%
CCC1CCCCN1CCCNC(=O)c1ccc(N2CCOCC2)c(NS(=O)(=O)c2ccc(OC)cc2)c1 (centres unmarked)	-57.6%
CC(C)(C)n1nnnc1C(c1ccc(F)cc1)N(Cc1ccc(F)cc1)Cc1ccco1 (centres unmarked)	1.97%
CCOC(=O)N1CCN(c2nc(=S)n(-c3ccccc3)c(C)c2C(C)=O)CC1	-2.56%
COc1ccc(N2CCN(C(c3cc(OC)ccc3OC)c3nnnn3CC3CCCO3)CC2)cc1.Cl (centres unmarked)	-9.64%
CCN(CC)CCN(C(=O)c1ccc(C(=O)c2ccccc2)cc1)c1nc2c(OC)cccc2s1.Cl	-68%
COc1ccccc1-n1cnc2cc(C(=O)NCC3CCCO3)ccc21 (centres unmarked)	-13.7%
COc1cc(CN2CCN(CCCc3ccccc3)CC2CCO)cc(OC)c1 (centres unmarked)	-71.1%
Cc1ccc(S(=O)(=O)N2CCN(C(=O)c3ccco3)CC2)c(C)c1	-7.22%
CC(C)O.COc1cc(/C=N/NC(=O)c2ccc(O)cc2)ccc1Oc1ccc([N+](=O)[O-])cn1	-32%
COC(=O)C1CCN(Cc2ccc(C)cc2)CC1	-22.2%
C=CCc1cc(Cl)ccc1OCCCNC(C)CC.O=C(O)C(=O)O (centres unmarked)	-55.7%
Cc1ccc(-n2ncc3c2CC(C)(C)CC3NC(=O)c2ccncc2)cc1 (centres unmarked)	-72.2%

Structure (SMILES)	hERG current change (%, negative = inhibition) at 10uM
CC1CN(C(=O)CCC(=O)NCc2ccccc2)c2ccccc2O1 (centres unmarked)	0.256%
COc1ccc(C2c3[nH]c4ccccc4c3C[C@H]3C(=O)N(c4ccccc4C(=O)NCCN4CCOCC4)C(=O)N23)cc1 (some centres unmarked)	-23.7%
CN1CCc2c(sc(N)c2C(=O)O)C1	20.8%
CCCCC1(C(=O)OCC)NC(c2ccc(O)cc2)C2C(=O)N(c3ccccc3)C(=O)C21 (centres unmarked)	-3.73%
OCCC1CN(Cc2ccc(F)cc2Cl)CCN1CCc1ccccc1 (centres unmarked)	-67.4%
O=C(NC1CCCN(c2ccc(C(F)(F)F)cn2)C1)c1cc(Cl)ccc1F (centres unmarked)	5.34%
Cc1ccc(CN(C(=O)COc2ccc(Br)cc2)C2CCS(=O)(=O)C2)o1 (centres unmarked)	-33.5%
O=C(Cn1ncc2c([nH]c3ccccc32)c1=O)N1CCN(c2ccccc2F)CC1	1.65%
NC(=S)N1OC[C@@H]2COc3ccc4ccccc4c3[C@@H]21	4.27%
CCOc1ccccc1C(=O)NCC(=O)Nc1ncccc1C	14%
CC(C)(C)C(=O)C[n+]1cccc(C(N)=O)c1.[Br-]	21%
Cc1cccc(NS(=O)(=O)c2ccc3nc(-c4ccccc4)[nH]c3c2)c1C	11.8%
Brc1ccc2c(c1)OCCOCCOc1cc(Br)ccc1OCCOCCOCCO2	-4.86%
CC(=O)NS(=O)(=O)c1ccccc1	9.31%
O=C(NCc1ccccc1)c1cccc(NS(=O)(=O)c2cccc3cccnc23)c1	6.09%
COc1ccccc1-c1coc2c(CN3CCCCC3C)c(O)ccc2c1=O (centres unmarked)	6.44%
Cc1ccccc1C(=O)N1CCN=C1SCc1ccc([N+](=O)[O-])cc1	-63.6%
CN1CCN(c2cc(-c3ccccc3)nc3cc(-c4ccc(F)cc4)nn23)CC1	-14.5%
COc1ccc(/C=N/NC(=O)c2ccc(CN3c4cccc5cccc(c45)S3(=O)=O)cc2)cc1	4.03%
O=[N+]([O-])c1cc(Cl)c(O)c(-[n+]2c(-c3ccccc3)cc(-c3ccccc3)cc2-c2ccccc2)c1.[O-][Cl+3]([O-])([O-])[O-]	-38.7%
